POLK inh: DNA polymerase kappa (human) inhibition | purified Pol kappa, fluorescent DNA synthesis assay, 10 min | Potency, µM (series often up to 107 µM), for inactives: at the highest dose activity, negative = inhibition, most hits filed as inhibitors | AID 588579 | hit rate 0.53% among 400,000; further: on the % scale 0 is the no-effect control and ±100 the full control effect
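Readout: fluorescence, taken kinetically at 0 and 10 min. Conditions: 10 nM Pol kappa, 15 min RT compound preincubation, 50 nM substrate final. Controls: enzyme-free buffer wells.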
GLS inh: blocks human kidney-isoform glutaminase activity | O94925 | GLS enzymatic activity, qHTS titration | Potency, µM (highest dose often 45.5 µM), without a hit: at the top dose activity change, negative = inhibition, most hits filed as inhibitors | hit rate 0.21% among 410,000 | AID 624170; further: on the % scale 0 is the no-effect control and ±100 the full control effect
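hKGA in 45 mM KH2PO4 (pH 8.2), 0.02% Tween-20 with compound, then 1mM L-Glutamine (stock as added) plus glutamate oxidase/HRP/Amplex red coupling mix. Fluorescence read initially and after 30 min at RT; signal change reflects glutamate formation.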
Pol beta inh: blocks human DNA polymerase beta activity; P06746; hit rate 1.3% among 340,000; Potency, µM (highest dose often 114 µM), without a hit: at the highest dose activity change, negative = inhibition, usual class: inhibitors; Pol beta primer extension/strand displacement, fluorescence kinetic; further: on the % scale 0 is the no-effect control and ±100 the full control effect
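Pol beta (10 nM) was preincubated with compound for 15 min at room temperature. The reaction was then started with 50 nM substrate and read immediately and after a further 10 min at room temperature.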
GCN5L2 inh: inhibitors of human GCN5L2 histone acetyltransferase | GCN5L2 HAT assay, ThioGlo1 CoA-SH fluorescence | Potency, µM (series often up to 58.9 µM), without a hit: at the highest dose activity change, negative = inhibition, most hits filed as inhibitors | hit rate 0.21% among 390,000; further: on the % scale 0 is the no-effect control and ±100 the full control effect
Target sequence (Q92830 whole entry, looked up): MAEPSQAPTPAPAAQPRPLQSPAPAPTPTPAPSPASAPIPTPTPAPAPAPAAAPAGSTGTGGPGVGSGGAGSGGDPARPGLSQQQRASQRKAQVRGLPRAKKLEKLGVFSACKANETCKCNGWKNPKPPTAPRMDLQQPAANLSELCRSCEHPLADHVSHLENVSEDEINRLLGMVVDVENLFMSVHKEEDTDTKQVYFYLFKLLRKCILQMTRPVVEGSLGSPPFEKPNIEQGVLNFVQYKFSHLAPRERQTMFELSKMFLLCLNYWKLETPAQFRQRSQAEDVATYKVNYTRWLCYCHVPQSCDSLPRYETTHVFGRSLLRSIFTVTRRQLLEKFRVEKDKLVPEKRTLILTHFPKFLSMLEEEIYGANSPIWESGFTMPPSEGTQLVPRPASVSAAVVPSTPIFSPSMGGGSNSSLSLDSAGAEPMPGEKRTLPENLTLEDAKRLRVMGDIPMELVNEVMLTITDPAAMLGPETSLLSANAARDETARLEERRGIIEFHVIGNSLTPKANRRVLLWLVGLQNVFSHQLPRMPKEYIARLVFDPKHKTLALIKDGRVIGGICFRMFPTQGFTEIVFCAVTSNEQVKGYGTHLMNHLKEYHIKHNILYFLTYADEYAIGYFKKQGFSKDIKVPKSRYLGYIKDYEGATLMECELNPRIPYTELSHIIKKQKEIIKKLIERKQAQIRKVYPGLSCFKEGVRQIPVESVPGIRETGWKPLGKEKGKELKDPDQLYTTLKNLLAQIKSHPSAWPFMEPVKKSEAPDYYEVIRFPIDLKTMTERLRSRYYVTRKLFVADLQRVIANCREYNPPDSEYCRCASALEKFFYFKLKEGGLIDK
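Enzyme at 20nM final was mixed with library compounds for 15 min at room temperature. Peptide H3(1-25) at 75uM, acetyl-CoA at 70uM and ThioGlo1 at 50uM were then added. Plates were read immediately and after 20 min (Ex340nm/Em540nm).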
POLI inh: blocks human DNA polymerase iota activity; Q9UNA4; Pol iota fluorescent replication assay, 10 min; Potency, µM (series often up to 115 µM), inactives show at the top dose activity, negative = inhibition, actives largely listed as inhibitors; hit rate 1% among 390,000
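Fluorescent replication assay read twice, at 0 min and 10 min after adding 50 nM (final) substrate. Enzyme (10 nM) and compounds were first incubated 15 min at room temperature; enzyme-free buffer wells were negative controls.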
Pol eta inh: inhibitors of human DNA polymerase eta | Q9Y253 | recombinant Pol eta, fluorescent DNA replication assay | Potency, µM (top dose mostly 114 µM), inactives show at the top dose activity change, negative = inhibition, actives largely listed as inhibitors | hit rate 1.2% among 390,000 | AID 588591; further: on the % scale 0 is the no-effect control and ±100 the full control effect
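Pol eta at 10 nM preincubated with compounds 15 min at room temperature; reaction started with fluorescent substrate (50 nM final) and read kinetically at 0 and 10 min.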
Numbers without * were called inactive; [ ] = remark or other dose. A selection: hits, their analogues and other compounds. The true share with any hit is near 2.4%. The call rests on the fitted dose curve; in most records, active means well fitted inhibition curve with a large enough effect; inconclusive means small, poorly fitted or top-dose-only effect, or another doubt; inactive means no such curve, though single readings can be large or run the other way. Potency means the concentration at half of the fitted maximal effect.

What do the screens show for `COc1cc(-c2oc3cc(O)ccc3c(=O)c2O)ccc1O`?
POLK inh: -10%[60.1 µM]; GCN5L2 inh: inconclusive

How did O=C(CSc1nc(-c2ccco2)nc2cc(=O)[nH]n12)Nc1ccc(F)cc1 do in these assays?
POLK inh: -17%; GLS inh: -2%; Pol beta inh: 40µM*; GCN5L2 inh: -13%; POLI inh: inconclusive; Pol eta inh: 2%

What do the screens show for `CC(C)C[C@@H](CNCC(=O)[C@H](Cc1c[nH]c2ccccc12)NC(=O)c1[nH]cnc1C(=O)N[C@H](CN)CC(C)C)NC(=O)c1nc[nH]c1C(=O)N[C@@H](CC(=O)O)C(=O)O`?
POLK inh: inconclusive; GLS inh: 8.9µM*; POLI inh: inconclusive; Pol eta inh: 50µM*

What do the screens show for `CCCCCCNc1ccc(/C=C/c2ccnc3ccccc23)cc1`?
POLK inh: -22%; POLI inh: 8%

What do the screens show for `Cc1cc(C)cc(NC(=O)CSc2ccc(-c3ccco3)nn2)c1`?
POLK inh: -6%; GLS inh: -7%; Pol beta inh: -15%; GCN5L2 inh: 28%; POLI inh: 43%; Pol eta inh: -9%

How did CC1(C)Cc2c(sc3ncn4c(=S)[nH]nc4c23)CO1 do in these assays?
POLK inh: -4%; GLS inh: 13µM*; Pol beta inh: -29%; GCN5L2 inh: 22µM*; POLI inh: inconclusive; Pol eta inh: -8%

Results for CCOc1ccc(CNC(=O)C2CCN(C(=O)c3ccc(-n4ccc5ccccc54)s3)CC2)cc1 ?
POLK inh: -18%; GLS inh: 0%; Pol beta inh: 0%; GCN5L2 inh: 2%; POLI inh: 89µM*; Pol eta inh: -4%

What do the screens show for `S=c1[nH]nc(-c2cc(-c3ccccc3)n[nH]2)n1/N=C/c1ccc(Cl)cc1`?
POLK inh: -9%; GLS inh: -8%; Pol beta inh: 40µM*; GCN5L2 inh: -10%; POLI inh: 16µM*; Pol eta inh: inconclusive

How did Cc1ccc2nc(-c3ccc(C)c(NC(=O)COc4ccc(Cl)cc4)c3)oc2c1 do in these assays?
POLK inh: 7%; POLI inh: 7%

What do the screens show for `CC(C)(S)C(=O)NC(CS)C(=O)O` (stereo unspecified)?
GLS inh: -1%

What do the screens show for `O=C(c1nc2ccc(Cl)cn2c1CN1CCCC1)N1CCc2ccccc2C1`?
POLK inh: inconclusive; GLS inh: -19%; Pol beta inh: inconclusive; GCN5L2 inh: -27%; POLI inh: 18µM*; Pol eta inh: 32µM*

Results for Cc1nn2c(=O)cc(COC(=O)c3ccccc3NC(=O)C(C)C)nc2s1 ?
POLK inh: -3%[60.1 µM]; GLS inh: 2%; Pol beta inh: 0%; GCN5L2 inh: 20%; POLI inh: 13%; Pol eta inh: 79µM*

How did Cc1ccc(-c2cn3cccnc3n2)cc1NC(=O)Nc1ccc(F)cc1 do in these assays?
POLK inh: 4%; GLS inh: -3%; Pol beta inh: -1%; GCN5L2 inh: 3%; POLI inh: 25%; Pol eta inh: -10%

What do the screens show for `CCS(=O)(=O)C1=NSC2=NC(=O)/C(=C\c3ccc(OC(=O)c4ccco4)c(OC)c3)C(=N)N21`?
POLK inh: 2%; GLS inh: 4%; Pol beta inh: 27%; GCN5L2 inh: -5%; POLI inh: inconclusive; Pol eta inh: inconclusive

Results for COc1ccc(S(=O)(=O)Nc2ccc(O)c(Sc3ncn[nH]3)c2)cc1 ?
POLK inh: -4%; GLS inh: inconclusive; Pol beta inh: -2%; GCN5L2 inh: 4%; POLI inh: inconclusive; Pol eta inh: -4%
